In PubChem BioAssay AID1159580 (chemical genetic matrix, 2015):
Screen size: about 5,500 compounds; about 2,000 (36%) were called active. About 18% were inconclusive and are not listed. Cut-off read from the data, not from the text of the source: active = normalized growth mostly below about 0.91 (no sharp cut-off); inconclusive = no clear call, values can overlap the other calls; inactive = mostly above about 0.92. Some of the results follow.

Test: chemical genetic growth profiling, strain panel (AID 1159580);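 note: tested at 20 µM; growth read once vehicle control cultures reached saturation at 30 °C; 1 = growth at the plate median or of vehicle wells; lower values mean less growth of the strain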
Conditions: S. cerevisiae deletion strains, growth OD
[1] = locus YHR030C, strain SLT2, stronger effect = lower value

Measured: normalized growth

O=P1(NCCCl)OCCCN1CCCl (configuration not stated)
inactive: locus YAL021C, strain ccr4, stronger effect = lower value 0.964 | locus YAL026C, strain drs2, stronger effect = lower value 0.991 | locus YAL030W, strain snc1, stronger effect = lower value 0.992 | locus YBL061C, strain skt5, stronger effect = lower value 0.993 | locus YBR009C, strain hhf1, stronger effect = lower value 1.01 | locus YBR023C, strain chs3, stronger effect = lower value 0.987 | locus YBR171W, strain sec66, stronger effect = lower value 0.98 | locus YBR231C, strain swc5, stronger effect = lower value 1 | locus YBR279W, strain paf1, stronger effect = lower value 0.997 | locus YCL011C, strain gbp2, stronger effect = lower value 0.975 | locus YCL016C, strain dcc1, stronger effect = lower value 0.992 | locus YCL061C, strain MRC1, stronger effect = lower value 0.987 | locus YCL069W, strain vba3, stronger effect = lower value 0.989 | locus YCR088W, strain abp1, stronger effect = lower value 0.971 | locus YDL005C, strain med2, stronger effect = lower value 0.995 | locus YDL040C, strain nat1, stronger effect = lower value 0.987 | locus YDR001C, strain nth1, stronger effect = lower value 0.985 | locus YDR069C, strain doa4, stronger effect = lower value 0.995 | locus YDR137W, strain rgp1, stronger effect = lower value 0.988 | locus YDR159W, strain sac3, stronger effect = lower value 0.982 | locus YDR195W, strain ref2 0.985 | locus YDR297W, strain sur2, stronger effect = lower value 0.99 | locus YDR334W, strain swr1, stronger effect = lower value 0.969 | locus YDR335W, strain msn5, stronger effect = lower value 0.976 | locus YDR392W, strain spt3, stronger effect = lower value 1.01 | locus YEL003W, strain gim4, stronger effect = lower value 0.983 | locus YEL037C, strain rad23, stronger effect = lower value 0.95 | locus YEL061C, strain CIN8 (second series), stronger effect = lower value 0.977 | locus YER015W, strain faa2, stronger effect = lower value 0.99 | locus YER016W, strain bim1, stronger effect = lower value 0.986 | locus YER111C, strain swi4, stronger effect = lower value 1 | locus YER155C, strain BEM2 (second series), stronger effect = lower value 1.01 | locus YFR010W, strain ubp6, stronger effect = lower value 0.96 | locus YGL167C, strain pmr1, stronger effect = lower value 0.992 | locus YGL173C, strain kem1, stronger effect = lower value 0.984 | locus YGL227W, strain vid30, stronger effect = lower value 0.993 | locus YGL240W, strain doc1, stronger effect = lower value 1.02 | locus YGL253W, strain hxk2, stronger effect = lower value 0.986 | locus YHR013C, strain ard1, stronger effect = lower value 0.996 | locus YHR027C, strain rpn1, stronger effect = lower value 0.981 | [1] 0.967 | locus YHR079C, strain IRE1, stronger effect = lower value 0.971 | locus YHR142W, strain chs7, stronger effect = lower value 0.943 | locus YJL092W, strain hpr5, stronger effect = lower value 0.975 | locus YJL095W, strain BCK1 (second series), stronger effect = lower value 0.995 | locus YJL095W, strain BCK1, stronger effect = lower value 0.989 | locus YJL115W, strain asf1, stronger effect = lower value 0.971 | locus YJL129C, strain trk1, stronger effect = lower value 0.97 | locus YJL154C, strain vps35, stronger effect = lower value 0.992 | locus YJL164C, strain tpk1, stronger effect = lower value 0.979 | locus YJL166W, strain qcr8, stronger effect = lower value 0.998 | locus YJL187C, strain SWE1, stronger effect = lower value 0.99 | locus YJR066W, strain TOR1, stronger effect = lower value 0.921 | locus YKL160W, strain elf1, stronger effect = lower value 0.986 | locus YKR026C, strain gcn3, stronger effect = lower value 0.971 | locus YKR091W, strain srl3, stronger effect = lower value 0.99 | locus YLL001W, strain dnm1, stronger effect = lower value 0.968 | locus YLL026W, stronger effect = lower value 1 | locus YLL041C, strain sdh2, stronger effect = lower value 0.987 | locus YLR027C, strain aat2, stronger effect = lower value 0.988 | locus YLR113W, strain HOG1, stronger effect = lower value 1 | locus YLR221C, strain rsa3, stronger effect = lower value 0.981 | locus YLR258W, strain gsy2, stronger effect = lower value 0.996 | locus YLR262C, strain YPT6 (second series), stronger effect = lower value 1.01 | locus YLR320W, strain mms22, stronger effect = lower value 1.01 | locus YLR342W, strain FKS1, stronger effect = lower value 0.99 | locus YLR357W, strain rsc2, stronger effect = lower value 0.991 | locus YLR370C, strain arc18, stronger effect = lower value 0.986 | locus YLR384C, strain iki3, stronger effect = lower value 0.981 | locus YML120C, strain ndi1, stronger effect = lower value 0.968 | locus YMR058W, strain fet3, stronger effect = lower value 0.982 | locus YMR125W, strain sto1, stronger effect = lower value 0.992 | locus YMR129W, stronger effect = lower value 0.983 | locus YMR205C, strain PFK2, stronger effect = lower value 1.01 | locus YMR231W, strain pep5, stronger effect = lower value 0.992 | locus YNL071W, strain lat1, stronger effect = lower value 0.996 | locus YNL183C, strain NPR1, stronger effect = lower value 0.93 | locus YNL209W, strain ssb2, stronger effect = lower value 0.991 | locus YNL248C, strain rpa49, stronger effect = lower value 0.946 | locus YNL322C, strain KRE1 (second series), stronger effect = lower value 0.986 | locus YNR049C, strain mso1, stronger effect = lower value 0.985 | locus YOR001W, strain rrp6, stronger effect = lower value 0.973 | locus YOR070C, strain gyp1, stronger effect = lower value 0.993 | locus YOR080W, strain dia2, stronger effect = lower value 0.987 | locus YOR083W, strain WHI5, stronger effect = lower value 0.981 | locus YOR106W, strain vam3, stronger effect = lower value 0.982 | locus YOR231W, strain MKK1, stronger effect = lower value 0.968 | locus YOR265W, strain rbl2, stronger effect = lower value 0.99 | locus YOR270C, strain vph1, stronger effect = lower value 0.922 | locus YOR290C, strain snf2, stronger effect = lower value 0.994 | locus YPL051W, strain arl3, stronger effect = lower value 0.999 | locus YPL078C, strain atp4, stronger effect = lower value 0.978 | locus YPL106C, strain sse1, stronger effect = lower value 0.997 | locus YPL240C, strain hsp82, stronger effect = lower value 0.986 | locus YPL256C, strain CLN2, stronger effect = lower value 0.95

Cc1ccc(-c2nn[nH]n2)cc1Cl
inactive: locus YAL013W, strain DEP1, stronger effect = lower value 0.965 | locus YBR229C, strain ROT2, stronger effect = lower value 0.963 | locus YDL101C, strain DUN1, stronger effect = lower value 0.985 | locus YDL134C, strain PPH21, stronger effect = lower value 0.997 | locus YDR150W, strain NUM1, stronger effect = lower value 0.935 | locus YEL061C, strain CIN8, stronger effect = lower value 0.983 | locus YGR078C, strain PAC10, stronger effect = lower value 0.967 | locus YGR229C, strain SMI1, stronger effect = lower value 0.984 | [1] 1 | locus YHR087W, strain rtc3, stronger effect = lower value 0.975 | locus YJR043C, strain POL32, stronger effect = lower value 0.932 | locus YJR075W, strain HOC1, stronger effect = lower value 0.966 | locus YLR039C, strain RIC1, stronger effect = lower value 1 | locus YLR058C, strain SHM2 (second series), stronger effect = lower value 0.962 | locus YLR085C, strain ARP6, stronger effect = lower value 1 | locus YLR262C, strain YPT6, stronger effect = lower value 1 | locus YML094W, strain GIM5, stronger effect = lower value 1 | locus YMR219W, strain ESC1, stronger effect = lower value 0.97 | locus YMR263W, strain SAP30, stronger effect = lower value 0.933 | locus YNL153C, strain GIM3, stronger effect = lower value 0.969 | locus YNL298W, strain CLA4 (second series), stronger effect = lower value 1.02 | locus YNL322C, strain KRE1, stronger effect = lower value 0.947 | locus YNR030W, strain Alg12, stronger effect = lower value 1 | locus YOL006C, strain TOP1, stronger effect = lower value 1.07 | locus YPL055C, strain LGE1, stronger effect = lower value 0.944 | locus YPL241C, strain CIN2, stronger effect = lower value 1.12 | locus YPR135W, strain CTF4, stronger effect = lower value 1.03
